# D2 ag-1: HTS Assay for Allosteric Agonists of the Human D2 Dopamine Receptor: Primary Screen for Agonists; D(2) dopamine receptor (Homo sapiens), P14416; HEK293 T-REx D2 cells, calcium flux agonist mode; activation, % at 2 µM; 340,000 compounds, 0.53% hits; AID 485358, 2010;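 active = activation over 3 SD above normal in the single-dose calcium agonist read, cut at about 30% in these data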; note: 0% is about no effect
# Target sequence (P14416 whole entry, looked up): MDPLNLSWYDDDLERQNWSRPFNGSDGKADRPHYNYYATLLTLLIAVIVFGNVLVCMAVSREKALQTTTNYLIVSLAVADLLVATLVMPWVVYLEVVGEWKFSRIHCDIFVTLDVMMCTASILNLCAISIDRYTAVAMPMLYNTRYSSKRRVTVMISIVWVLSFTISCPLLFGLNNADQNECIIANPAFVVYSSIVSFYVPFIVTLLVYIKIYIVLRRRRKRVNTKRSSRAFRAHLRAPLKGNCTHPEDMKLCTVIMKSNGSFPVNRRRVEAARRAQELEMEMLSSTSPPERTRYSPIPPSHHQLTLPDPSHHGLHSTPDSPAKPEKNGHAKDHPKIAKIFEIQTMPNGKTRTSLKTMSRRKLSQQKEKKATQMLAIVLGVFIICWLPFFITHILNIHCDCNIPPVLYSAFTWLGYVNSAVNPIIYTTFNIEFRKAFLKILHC
#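 Tetracycline-induced HEK293 T-REx cells with force-coupled D2 receptor, plated overnight at 30 C, loaded with no-wash calcium dye. After a 10 s baseline, compound was pin-added and calcium flux read kinetically for 180 s; calcium rises flagged agonists.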
# D2 antag: HTS Assay for Allosteric Antagonists of the Human D2 Dopamine Receptor: Primary Screen for Antagonists. D(2) dopamine receptor (Homo sapiens), P14416. 340,000 compounds, 2% hits. HEK293 TREx D2 cells, calcium flux, dopamine EC80. AID 485344, 2010. inhibition, % at 10 µM; in the data active = inhibition above about 30%; inactive = below that, where a call was filed; note: 0% is about no effect
#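 Calcium mobilization kinetics were recorded at 1 s intervals in tetracycline-induced HEK293 T-REx D2 cells, first for 180 s after compound addition and then 180 s after EC80 dopamine.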
# D2 PAM-1: Beta-Arrestin HTS for Positive Allosteric Modulators of the Human D2 Dopamine Receptor: Potentiators | D(2) dopamine receptor (Homo sapiens), P14416 | DiscoveRx D2 beta-arrestin cells, luminescence, 90 min; 100% = 57 uM dopamine signal | potentiation, % (no concentration beside the values) | 360,000 compounds, 0.23% hits | AID 624464, 2012; in the data active = potentiation above about 50%
#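 PathHunter D2 cells, attached overnight at 37 deg C, received compound in DMSO plus dopamine at EC20 (50 nM final) for 90 min at 37 deg C. Beta-arrestin recruitment was read as luminescence after 1 h with detection reagent at ambient temperature.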
# D2 ag-2: Beta-Arrestin HTS for Positive Allosteric Modulators of the Human D2 Dopamine Receptor: Agonists; D(2) dopamine receptor (Homo sapiens), P14416; DiscoveRx PathHunter D2 beta-arrestin, luminescence, 90 min; 100% = 57 uM dopamine signal; activation, % (concentration not given with the values); 360,000 compounds, 0.084% hits; AID 624465, 2012; in the data active = activation above about 40%
#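 Agonist mode: compounds alone added to overnight-plated D2 PathHunter cells for 90 min at 37 C, with 57 uM final dopamine (EC100) defining full response. Beta-arrestin recruitment detected by chemiluminescent reagent, read after 1 h at ambient temperature.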
# D2 PAM-2: HTS Assay for Positive Allosteric Modulators of the Human D2 Dopamine Receptor: Primary Screen for Potentiators; potentiation, % at 10 µM; HEK293 T-REx D2, calcium flux, EC20 dopamine potentiation; 340,000 compounds, 0.34% hits; AID 485347, 2010; D(2) dopamine receptor (Homo sapiens), P14416;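 active = potentiation over 3 SD above the plate norm, cut at about 30% in these data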; note: 0% is about no effect
#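 Cells plated with tetracycline inducer and held overnight at 30 C; calcium dye loaded 30–90 min at room temperature; baseline taken, compound added and read 180 s; EC20 dopamine then added and read 180 s.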
# Numbers without * were called inactive; ? = inconclusive; nt = no result given. Only some compounds are listed: those with a hit (about 2.4% of all), similar ones and a draw of the others.
SMILES,D2 ag-1,D2 antag,D2 PAM-1,D2 ag-2,D2 PAM-2
Cc1cc(C)cc(NC(=O)[C@H](NC(=O)[C@@H]2Cc3ccccc3CN2)c2ccccc2)c1,0,40*,-21,-3,-20
CCN1C(=O)c2ccccc2Sc2ccc(C(=O)NCCC(C)C)cc21,0,44*,-21,-4,-26
CCCCOC(=O)c1cccc(NC(=O)/C=C/c2ccccc2Cl)c1,2,nt,nt,nt,9
CCC(COC)Oc1cc(NCc2ccccc2)c2ncn(C(C)C)c2c1 (stereo not given),0,-5,2,65*,15
COc1cccc(C(=O)NNC(=O)c2ccccc2)c1,0,2,-3,2,6
COc1cccc(/C=N/NC(=O)c2cc3c(OC)ccc(OC)c3[nH]2)c1O,-2,9,52*,-4,-14
Cc1ccccc1CNC(=O)c1ccccc1SCC(=O)NCc1ccco1,0,-20,-1,0,-3
O=C(c1ccc(Br)c(S(=O)(=O)N2CCOCC2)c1)N1CCN(C/C=C/c2ccccc2)CC1,nt,nt,-11,-4,nt
COCCCN1C(=O)c2ccc(C(=O)NCc3ccccn3)cc2C1=O,0,-4,-15,1,32*
CCOc1cc(C(=O)NCCc2csc3nc(-c4ccccc4F)nn23)cc(OCC)c1OCC,-2,nt,nt,nt,1
Cc1ccc2nc(Nc3cccc(C(F)(F)F)c3)c3nnnn3c2c1,1,nt,nt,nt,5
O=C(O)CC(C(=O)O)C(c1ccccc1)c1ccccc1 (stereo not given),nt,nt,-5,-1,nt
Cc1ccc(C)c(NC(=O)Cn2c(=O)nc(-c3ccccc3)c3ccccc32)c1,1,nt,nt,nt,-6
CN1/C(=C\C=C(C#N)C#N)C(C)(C)c2ccccc21,6,24,0,1,2
Cc1c(C(=O)N2CC3(CC(c4cccc(NC(=O)[C@H]5CCC(=O)N5)c4)=NO3)C[C@@H]2C(N)=O)cc([N+](=O)[O-])cc1[N+](=O)[O-] (stereo not given in full),0,-10,74*,7,1
COc1ccc(-c2nc(SCC(=O)Nc3cccc(C(C)=O)c3)n[nH]2)cc1,-1,nt,nt,nt,8
Cc1cc(SCC(=O)N(C)c2c(N)n(Cc3ccccc3)c(=O)[nH]c2=O)nc2ccccc12,0,38*,-1,-4,-17
CCCOc1cc(C)c(Cl)cc1S(=O)(=O)N(CC)CC,-1,7,-22,-5,3
O=C(CCN1C(=O)c2ccc([N+](=O)[O-])cc2C1=O)Nc1cccc(O)c1,-1,-13,63*,?,5
CSCCC(N=C1NS(=O)(=O)c2ccccc21)C(=O)NCCc1ccccc1 (stereo not given),1,42*,-27,-1,-22
COc1ccc(C(=O)N/C(=C\c2ccc([N+](=O)[O-])cc2)C(=O)NC(CCSC)C(=O)O)cc1 (stereo not given),18,35*,1,0,-4
Oc1ccc(Nc2ccc3ccccc3c2)cc1,nt,nt,66*,3,nt
Cc1ccc(NC(=S)Nc2ccc3[nH]c(=O)[nH]c3c2)cc1,1,-4,-3,-3,0
CCNC(=O)COC(=O)CCNC(=O)c1ccc(Cl)cc1,1,11,3,-22,12
CC(C)C1Nc2ccc(S(N)(=O)=O)cc2C2C=CCC21 (stereo not given),1,16,52*,5,2
O=C(C1CC1)N1CCc2cc(Br)cc(S(=O)(=O)N3CCCCCC3)c21,1,-13,-6,-1,10
CCCCc1nnc(SCC(=O)Nc2nccs2)n1C,1,-6,8,0,15
Cn1c(CCCOc2ccc(Cl)cc2Cl)nnc1SCC(=O)Nc1nccs1,1,32*,0,2,2
COc1ccccc1NC(=O)c1ccc(NC(=O)COC(=O)C2CCCO2)cc1 (stereo not given),0,41*,5,4,10
